ssDAF12 agonist = activates DAF-12 receptor from parasite S. stercoralis; HEK293 ssDAF-12/GRIP1 lit1-tk-luc reporter, luminescence; % of 3 µM dafachronic acid response; activation, % at 6.8 µM; 1% of 370,000 active; AID 652126;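 active = activation above the mean over all tested compounds plus 3 SD, cut at about 0.9% in these data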;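 note: 0% = DMSO-only wells and 100% = 3 µM delta7-dafachronic acid wells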
DAX1 inh-1 = NR0B1 (DAX1) inhibition. 0.99% of 340,000 active. AID 504766. HEK293 Gal4-DAX1 luciferase reporter, luminescence. inhibition, % at 6.75 µM;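 active = inhibition above the mean over all tested compounds plus 3 SD, cut at about 4.2% in these data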;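 note: 0% = DAX1-transfected cells with DMSO and 100% = empty-vector control cells with DMSO; inhibition shows as a rise in luminescence from relieved DAX1 repression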
Target sequence (P51843 207-470 limits assumed): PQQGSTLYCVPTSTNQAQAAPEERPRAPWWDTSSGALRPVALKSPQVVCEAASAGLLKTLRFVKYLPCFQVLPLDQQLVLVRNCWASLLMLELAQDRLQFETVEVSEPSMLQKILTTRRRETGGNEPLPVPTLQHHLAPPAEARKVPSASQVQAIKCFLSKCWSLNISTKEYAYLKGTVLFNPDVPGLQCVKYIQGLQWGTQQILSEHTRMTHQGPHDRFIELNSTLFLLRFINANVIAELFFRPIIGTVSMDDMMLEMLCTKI
hcDAF-12 act = activates DAF-12 receptor from parasite H. contortus | activation, % at 6.8 µM | HEK293 hcDAF-12 lit1-tk-luc reporter, luminescence; 0% DMSO, 100% Δ7-dafachronic acid | AID 652067 | 1.4% of 370,000 active;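 active = activation above the mean of all tested compounds plus 3 SD, cut at about 5.5% in these data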;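 note: 100% = response to 3 µM Δ7-dafachronic acid high control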
DAX1 inh-2 = blocks DAX1 repression of SF-1 activated StAR promoter. inhibition, % at 6.8 µM. 1.1% of 370,000 active. HEK293T StAR-luciferase reporter, SF-1/DAX-1 repression relief;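 active = inhibition above the mean over all tested compounds plus 3 SD, cut at about 3.6% in these data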;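 note: 0% = DAX-1 cells with DMSO and 100% = cells lacking DAX-1 with DMSO; higher inhibition means more luminescence from relief of DAX-1 repression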
hgDAF12 agonist = activates the H. glycines DAF-12 receptor ligand-binding domain. HEK293 GAL4-hgDAF12 UAS-luciferase reporter, agonist luminescence; normalized to butyrate control. activation, % at 6.8 µM. 1.8% of 370,000 active. AID 687014;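 active = activation above a cutoff set at the mean of all screened compounds plus 3 SD, cut at about 10% in these data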;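 note: 0% = DMSO wells and 100% = sodium butyrate wells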
* = called active by the depositor; . = not tested or not shown. Most compounds without a hit are left out; they make up all but 4.1% or so of the library.

SMILES | ssDAF12 agonist | DAX1 inh-1 | hcDAF-12 act | DAX1 inh-2 | hgDAF12 agonist
OC(CCN1CCCCC1)(c1ccccc1)c1ccccc1 | -0.9 | -1.2 | -0.5 | 0.8 | 7.1
CCOC(=O)c1ccc(NC(=S)Nc2ccc(C)cc2)cc1 | -0.4 | -1.0 | -1.5 | 0.3 | 1.5
CC(NC(=O)CCN1C(=O)c2ccccc2C1=O)c1ccccc1 (centres undefined) | -1.4 | 4.5* | 1.7 | -0.3 | 0.2
CCCOc1ccc2c3c(c(=O)oc2c1)CCCC3 | -1.3 | 0.5 | 0.4 | -0.6 | 0.9
Cc1nc(-c2cc(-c3ccc(Cl)cc3)no2)cs1 | -0.8 | 4.5* | 0.2 | 0.6 | 3.0
COc1cccc(-c2cccc(NC(=O)C3CCN(C4CCOCC4)CC3)c2)c1 | 1.5* | 1.5 | -0.1 | 1.1 | -0.8
Cn1c(=O)c(=O)n(C)c2cc(S(=O)(=O)N3CCN(c4ccccc4Cl)CC3)ccc21 | 0.4 | . | 0.2 | 0.4 | 6.8
O=C(COC(=O)c1n[nH]c2ccccc12)Nc1ccccc1 | -0.5 | 10.1* | 2.1 | 2.5 | 9.8
COc1ccc(/C=C2\SC(=O)N(CCNC(=O)CN3C(=O)NC4(CCCC4)C3=O)C2=O)cc1 | -0.4 | 1.6 | 1.7 | 4.2* | 5.2
CC(NC(=O)Cn1cccc1)c1ccccc1 (centres undefined) | -1.2 | 1.0 | -0.3 | 4.0* | -1.3
CC(=O)c1cccc(NC(=O)c2sc3nc4n(c(=O)c3c2C)CCCCC4)c1 | -1.4 | -1.7 | -0.5 | 0.4 | -2.1
Cn1c(/C(C#N)=C(\O)c2ccc(Br)s2)nc2ccccc21 | 1.0* | 0.4 | 5.3 | 0.0 | 2.5
O=C(NC(=S)N1CCCc2ccccc21)c1ccc([N+](=O)[O-])cc1 | -0.1 | -0.7 | 5.6* | 0.0 | 1.0
C#CCCC(=O)O[C@H]1CCC[C@@]2(C(=O)N(Cc3ccccc3)c3ccccc32)[C@H]1NC(=O)CCc1ccccc1 | -0.5 | . | -2.7 | -0.3 | -2.0
CC1CCCN(S(=O)(=O)c2ccc(CN3C(=O)c4cccnc4C3=O)cc2)C1 (centres undefined) | -1.1 | 1.7 | -1.4 | 3.8* | -1.7
CCCc1ccc(OCc2ccc(C(=O)O)o2)c(OC)c1 | 0.2 | -1.8 | 4.0 | 2.6 | 8.4
CC(C)CNC(=O)CC1Oc2ccccc2NC1=O (centres undefined) | -1.2 | . | -2.1 | 0.2 | 1.2
Cc1cc(N2CCN(C(=O)OC(C)(C)C)C[C@H]2C)ccc1N1CCS(=O)(=O)CC1 | -1.6 | . | 0.3 | -0.7 | -2.7
O=C(Nc1ccccc1Oc1ccccc1)NC1CCCCN(Cc2cccc(Cl)c2)C1=O (centres undefined) | -1.0 | . | -2.2 | -0.8 | -3.2
CCOC(=O)N1CCN(C(=O)C2CCN(C(=O)c3ccc(C(C)(C)C)cc3)CC2)CC1 | -0.2 | 4.4* | 1.4 | -0.3 | -1.5
COC(=O)c1sc(NC(=O)c2ccoc2C)nc1C | -0.3 | -0.7 | -0.6 | 1.3 | 3.1
COc1c(Cl)cnn(-c2cccc(C)c2)c1=O | -0.5 | 1.4 | -0.6 | 0.1 | 0.3
Cc1cc2cc(CN3C(=O)c4ccccc4C3=O)ccc2n1C | -0.3 | 0.9 | 6.1* | -0.8 | 5.1
O=C(O)c1ccc(COc2ccc3ccccc3c2)o1 | -0.9 | -1.3 | 2.9 | 1.9 | 10.5*
O=C(NCC1CCCO1)c1nn2c(C(F)(F)F)cc(-c3cccs3)nc2c1Cl (centres undefined) | 0.9* | -1.1 | 0.0 | 0.1 | -1.6
SMILES | ssDAF12 agonist | DAX1 inh-1 | hcDAF-12 act | DAX1 inh-2 | hgDAF12 agonist
O=C(/C=C/c1ccccc1)Nc1cccc(C(=O)NCc2ccccc2)c1 | -1.2 | . | -2.0 | -0.5 | 1.5
CCn1c(=O)[nH]c2ccccc2c1=O | -1.1 | 0.6 | 0.3 | 0.5 | -3.0
C[C@@H]1COc2cc(Br)ccc2S(=O)(=O)N1Cc1cn(CC2CCCCC2)nn1 | -0.8 | . | -1.7 | -0.5 | 4.2
O=C(NNS(=O)(=O)c1ccc(Br)cc1)c1csnn1 | -0.5 | 5.1* | 0.0 | 0.1 | -0.5
COc1cccc(CC(=O)O[C@@H]2CCC[C@@]3(C(=O)N(Cc4ccccc4)c4ccccc43)[C@H]2NC(=O)CCc2ccccc2)c1 | -1.7 | . | -4.2 | -1.9 | -3.1
Cc1ccc(-c2nc3c(c(=O)c4ccccc4n3C)c(=O)n2-c2ccc(F)cc2)cc1 | -0.3 | 0.8 | 5.6* | -0.3 | -0.3
COC(=O)[C@H](CC(C)C)N1Cc2nnn(Cc3ccccc3)c2-c2cc(F)ccc2S1(=O)=O | -0.8 | . | -2.3 | -0.3 | -1.4
Cc1ccc(NC(=O)N2CCCCCC2)cc1 | -0.7 | 1.7 | 5.5 | 3.9* | 4.6
C=CCn1c(=O)c(C(=O)Nc2ccc(C)cc2)c(O)c2ccccc21 | 1.0* | 0.2 | 2.0 | 0.4 | 4.1
CC(C)(O)C(=O)N=Nc1c(O)[nH]c2ccccc12 | -0.2 | 1.4 | 5.0 | 2.3 | 10.5*
CCCCc1c(-c2ccccc2OC)ncn1C(C)c1ccc(Cl)cc1 (centres undefined) | -1.4 | . | -0.3 | 0.1 | 2.3
Cc1ccc(/C=N/NC(=S)N2CCOCC2)cc1 | -0.3 | 0.6 | 3.5 | 2.2 | 12.2*
c1cc(-c2cc3c(o2)CCCC3OCCN2CCOCC2)cs1 (centres undefined) | -1.1 | . | -2.4 | -2.0 | -1.3
Cc1ccccc1CS(=O)(=O)Cc1ccc(C(=O)Nc2cccc(C)c2C)o1 | -1.0 | . | -3.5 | -0.1 | 1.9
COc1cccc(-c2coc3cc4oc(=O)c(CCC(=O)O)c(C)c4cc23)c1 | 0.1 | -0.2 | 5.8* | -0.1 | -0.8
Cc1c(C)n(Cc2ccc(-c3ccccc3C(=O)O)cc2)c2ccc(C(=O)N[C@@H](C)c3ccc(Br)cc3)cc12 | 0.5 | . | 0.4 | -0.9 | -0.5
O=C(CCSCCc1ccccn1)Nc1ccc(Br)cc1F | 2.0* | -0.4 | -0.6 | 0.9 | -1.6
C=CCN1C(=O)[C@H](CC(=O)N2CCOCC2)[C@@]2(C(=O)OCC)CCCC=C12 | 0.0 | . | -1.6 | 0.8 | 3.0
CC(=O)Nc1ccc(Sc2ncccc2C(=O)Nc2cc(Cl)cc(Cl)c2)cn1 | 1.1* | 0.2 | 0.7 | 0.0 | 1.7
Cc1cc(C)cc(NC(=O)CSc2nccn2Cc2ccco2)c1 | -1.0 | 0.4 | -1.5 | -1.6 | 0.0
CC(NC(=O)CN1C(=O)NC2(CCCCCCC2)C1=O)c1ccccc1 (centres undefined) | -0.2 | 0.2 | 2.3 | -0.9 | -1.1
O=C(Nc1ccc(F)cc1)C1CC2CCC1C2 (centres undefined) | -0.6 | 0.3 | -1.7 | 0.2 | 2.1
COCC(=O)Nc1ccc2c(c1)C(=O)N(C)[C@@H]1CC[C@@H](CC(=O)OC)O[C@H]1CO2 | -1.3 | . | -0.6 | -0.2 | -0.8
Cn1c(NCc2cccs2)nc2ccccc21 | 1.7* | 1.7 | 6.1* | 1.2 | 8.0
CC1(c2ccncc2)Nc2ccccc2-c2nc3ccccc3n21 (centres undefined) | -0.8 | 1.3 | 2.1 | 0.6 | 11.7*
COc1ccc(/C=C/C(=O)Oc2ccc(/C=N/NC(=O)c3ccccc3)cc2)cc1OC | -0.3 | 4.2* | 0.3 | 0.1 | 5.7
Cc1ccc(/C=N/n2c(C)nnc2C)o1 | 0.5 | 4.3* | 4.0 | 0.3 | 0.9
Cc1ccc(OCc2nnc(SCC(=O)c3ccc(-c4ccccc4)cc3)n2Cc2ccco2)cc1 | -1.3 | . | -3.4 | -1.3 | -0.8
Cn1ccnc1SCC(=O)Nc1ccccc1 | -1.1 | 0.1 | -0.6 | 0.3 | -0.2

Source: PubChem BioAssay (The Scripps Research Institute Molecular Screening Center)
